Test systems include HCT-15 colon; HT29 colon; SNB-75 CNS; SNB-19 CNS; U251 CNS; PC-3 prostate; SK-MEL-5 melanoma; UACC-62 melanoma; LOX IMVI melanoma; SK-MEL-28 melanoma.
Test in all cases: NCI-60 one-dose screen, 48 h (100 = growth as untreated, 0 = no growth, -100 = all killed)
Common to all, as to settings: 10 µM

Compounds without any hit were thinned out: in the full panel of roughly 83,000, 20% have a hit.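 Method: cells in 96-well plates; compound added at one concentration; 48 h incubation; percent growth measured; values under 10 scored active.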 Values without a mark were called inactive. Activity calls are given as the source filed them.

Turning to `CC(C)(C)OC(=O)N1CCc2c(sc3ncnc(N/N=C/c4ccccc4Br)c23)C1`, the growth in the assay with HCT-15 colon is 25.5%; in the assay on HT29 colon, 77.2%; in the assay with SNB-75 CNS, 74.5%; with SNB-19 CNS, 93.1%; in the assay with U251 CNS, 74.9%; in the assay on PC-3 prostate, 48.1%. Besides, the growth with SK-MEL-5 melanoma was 66.6%; in the assay with UACC-62 melanoma, 60.1%; in the assay with LOX IMVI melanoma, 55.5%; with SK-MEL-28 melanoma it was 81.9%.

For `COc1cc(NC(=O)C2=C(N3CCOCC3)/C(=C/c3ccc(Cl)cc3)CC2)cc(OC)c1OC`, the growth was 73% in the assay on HCT-15 colon; 86% in the assay on HT29 colon; 90.5% with SNB-75 CNS; 79.3% in the assay with SNB-19 CNS; 91.2% in the assay on U251 CNS; 44.8% with PC-3 prostate. For the same molecule, the growth with SK-MEL-5 melanoma is 66.3%; with UACC-62 melanoma it was 73.1%; in the assay on LOX IMVI melanoma, 89.4%; in the assay on SK-MEL-28 melanoma, 112%.

Regarding `COc1ccccc1N1CCCSC1=Nc1ccccc1`, the growth is 115% with HCT-15 colon; 150% with HT29 colon; 232% in the assay on SNB-75 CNS; 92.9% in the assay on SNB-19 CNS; 105% in the assay with U251 CNS; 92.9% in the assay on PC-3 prostate. The growth in the assay with SK-MEL-5 melanoma is 96.6%; in the assay with UACC-62 melanoma, 99.9%; with LOX IMVI melanoma it was 92.5%; in the assay with SK-MEL-28 melanoma, 95.9%.

Take `CC[C@@H](C(=O)[C@@H](C)[C@@H](O)[C@H](C)[C@@H]1O[C@@H]([C@@H](CC)C(=O)O)CC[C@@H]1C)C1O[C@]2(C=CC(=O)[C@]3(CC[C@@](C)([C@H]4CC[C@](O)(CC)[C@H](C)O4)O3)O2)[C@H](C)C[C@@H]1C` (stereo not given in full): the growth was 23.8% with HCT-15 colon; 30.5% with HT29 colon; 19.2% in the assay on SNB-75 CNS; 11.6% in the assay with SNB-19 CNS; 24% with U251 CNS; 27.4% with PC-3 prostate. Further, the growth in the assay with SK-MEL-5 melanoma is -91.7% (active); in the assay on UACC-62 melanoma, -32.5% (active); with LOX IMVI melanoma, 35.4%; in the assay on SK-MEL-28 melanoma, -81.2% (active).

Consider `CNC(=O)c1cc(Oc2ccc3c(c2)sc2nc(-c4ccc(N)cc4)cn23)ccn1`, for which the growth is 11% in the assay on HCT-15 colon; 0.705% (active) in the assay with HT29 colon; 38.4% in the assay with SNB-75 CNS; 32.1% in the assay with SNB-19 CNS; 11.5% in the assay with U251 CNS; 29.2% in the assay on PC-3 prostate. Moreover, the growth in the assay on SK-MEL-5 melanoma was -0.651% (active); with UACC-62 melanoma, 41.9%; in the assay on LOX IMVI melanoma, 22.7%; in the assay with SK-MEL-28 melanoma it was 66.1%.

On to `N#CC1=C(N)Oc2cc(N)ccc2C1c1cccnc1` (stereo not given), for which the growth was 95.6% in the assay on HCT-15 colon; 93.8% with HT29 colon; 79.3% in the assay on SNB-75 CNS; 103% with SNB-19 CNS; 102% in the assay on U251 CNS; 88.7% with PC-3 prostate. In addition, the growth in the assay on SK-MEL-5 melanoma is 99.3%; with UACC-62 melanoma, 101%; with LOX IMVI melanoma, 95.1%; in the assay on SK-MEL-28 melanoma it was 102%.

On to `COc1cc(/C=C/c2cc(/C=C/c3ccc(O)c(OC)c3)n(C(=O)Nc3ccccc3Cl)n2)ccc1O`, for which the growth was 15% with HCT-15 colon; -35% (active) in the assay on HT29 colon; -4.71% (active) in the assay on SNB-75 CNS; 15.5% in the assay on SNB-19 CNS; 2.33% (active) in the assay with U251 CNS; 6.54% (active) in the assay with PC-3 prostate. Further, the growth with SK-MEL-5 melanoma is -23.8% (active); in the assay with UACC-62 melanoma, 1.04% (active); in the assay with LOX IMVI melanoma it was 1.22% (active); in the assay with SK-MEL-28 melanoma, 12.1%.

Regarding `CCOC(=O)c1cc(C(=O)c2ccc(OC)c(OC)c2)n2c1ccc1ccc3cccnc3c12`, the growth is 31.1% in the assay on HCT-15 colon; 6.74% (active) in the assay on HT29 colon; 18% with SNB-75 CNS; 45.8% with SNB-19 CNS; 24.8% in the assay on U251 CNS; 22.2% in the assay with PC-3 prostate. In addition, the growth with SK-MEL-5 melanoma is 17.4%; with UACC-62 melanoma, 47.4%; with LOX IMVI melanoma, 31.6%; in the assay on SK-MEL-28 melanoma it was 60.2%.

Turning to `C#C[C@]1(O)CCC2C3CCc4cc(OC5CCCC5)ccc4C3CC[C@@]21C` (stereo not given in full), the growth in the assay on HCT-15 colon is 24%; with HT29 colon, 0.124% (active); with SNB-75 CNS, 96%; in the assay with SNB-19 CNS, 104%; with U251 CNS, 69.9%; in the assay with PC-3 prostate it was 57.9%. The growth is 100% with SK-MEL-5 melanoma, 81.1% in the assay with UACC-62 melanoma, 42% with LOX IMVI melanoma and 103% in the assay with SK-MEL-28 melanoma.

Consider `Cc1cc(=O)n2nnc3cc(Cl)c(Cl)cc3n12`, for which the growth with HCT-15 colon was 103%; with HT29 colon, 106%; in the assay with SNB-75 CNS it was 95.6%; in the assay on SNB-19 CNS, 110%; in the assay on U251 CNS, 94.8%; with PC-3 prostate, 94.4%. Also, the growth is 110% in the assay with SK-MEL-5 melanoma, 106% in the assay on UACC-62 melanoma, 87.3% with LOX IMVI melanoma and 105% with SK-MEL-28 melanoma.

In the case of `Cc1ccc(C(=O)/C=C/c2ccccc2)s1`, the growth was 107% with HCT-15 colon; 107% in the assay on HT29 colon; 106% in the assay with SNB-75 CNS; 99.1% in the assay on SNB-19 CNS; 95.8% in the assay with U251 CNS; 111% with PC-3 prostate. Besides, the growth with SK-MEL-5 melanoma is 99.9%; in the assay on UACC-62 melanoma it was 97.4%; in the assay with LOX IMVI melanoma it was 79.1%; in the assay with SK-MEL-28 melanoma it was 114%.

As for `Cc1cc(CC(C)CC(C)(C)C)n(O)c(=O)c1` (stereo not given) (tested in a mixture with another compound), the growth was 23.8% with HCT-15 colon; 53.2% in the assay on HT29 colon; 16.7% with SNB-75 CNS; 26% in the assay on SNB-19 CNS; 17.8% with U251 CNS; 33.9% with PC-3 prostate. In addition, the growth in the assay on SK-MEL-5 melanoma is -1.17% (active); in the assay on UACC-62 melanoma it was -8.65% (active); in the assay on LOX IMVI melanoma it was 7.96% (active); with SK-MEL-28 melanoma it was 25.1%.

On to `CNC(=O)c1cn(C2CC2)c2cc(N3CCN(C(=O)c4cc(OC)c(OC)c(OC)c4)CC3)c(F)cc2c1=O`, for which the growth in the assay with HCT-15 colon was 100%; in the assay with HT29 colon it was 99.2%; in the assay on SNB-75 CNS, 96%; in the assay on SNB-19 CNS, 96.4%; in the assay on U251 CNS, 96.3%; in the assay on PC-3 prostate, 89.9%. In addition, the growth in the assay on SK-MEL-5 melanoma was 98.3%; in the assay on UACC-62 melanoma, 96.5%; with LOX IMVI melanoma, 94.7%; in the assay with SK-MEL-28 melanoma, 105%.

(Values after PubChem BioAssay (NCI).)
